In PubChem BioAssay AID382 (SGCOxCompounds, 2006):
The source made the active and inactive calls. No rule for the calls is given here.

Each compound was assayed against Dual specificity protein kinase CLK1 (Homo sapiens) (UniProt P49759) (assay: CLK1 binders by thermal stabilization, biophysical, recombinant human kinase, DSF (AID 382)). Settings: at 10 µM, protein 2 µM, buffer 10 mM HEPES, NaCl 150 mM, active compounds read high.
Dual specificity protein kinase CLK1 (Homo sapiens), sequence (P49759 whole entry, looked up): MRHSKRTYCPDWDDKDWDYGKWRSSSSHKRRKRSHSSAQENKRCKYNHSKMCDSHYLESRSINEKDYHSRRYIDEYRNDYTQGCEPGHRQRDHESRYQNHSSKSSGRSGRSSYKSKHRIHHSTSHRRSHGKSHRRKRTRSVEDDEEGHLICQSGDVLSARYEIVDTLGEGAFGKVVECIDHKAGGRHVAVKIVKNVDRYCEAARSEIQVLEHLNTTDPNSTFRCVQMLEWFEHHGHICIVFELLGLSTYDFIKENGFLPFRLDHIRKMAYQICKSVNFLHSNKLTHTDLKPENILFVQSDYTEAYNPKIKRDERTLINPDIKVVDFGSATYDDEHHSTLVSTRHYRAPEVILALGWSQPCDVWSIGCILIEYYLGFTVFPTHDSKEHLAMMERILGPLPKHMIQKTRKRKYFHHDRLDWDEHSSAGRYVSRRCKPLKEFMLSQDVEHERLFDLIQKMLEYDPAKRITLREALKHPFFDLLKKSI

**Q.** Which Tm shift does the source give for O=C1NC(=O)c2c1c1c3ccccc3n3c1c1c2c2ccccc2n1[C@@H]1CCC3O1 here?
**A.** 6.44 Celsius (active)

**Q.** With CCn1cnc2c(Nc3cccc(Cl)c3)nc(N[C@@H]3CCCC[C@@H]3N)nc21 as the compound, how does the Tm shift read?
**A.** 6.54 Celsius (active)

**Q.** How did the Tm shift turn out when O=C1Nc2ccccc2/C1=C\c1cnc[nH]1 was run?
**A.** 3.76 Celsius (active)

**Q.** For COc1ccc2c(c1)/C(=C/c1cnc[nH]1)C(=O)N2, which Tm shift is on record?
**A.** 3.63 Celsius (active)
